# A selection: hits, their analogues and other compounds. The true share with any hit is near 3.9%.
# Peg3 prom inh: reduces Peg3 promoter-driven luciferase expression in HeLa. HeLa PEG-Prom luciferase reporter, luminescence, overnight. inhibition, % at 20 µM. actives 1.7% (n = 360,000). AID 588405;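 active = inhibition of at least 50% at 20 µM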
# TROY signal inh: blocks TROY-dependent signaling in reporter cells; Q293 LMP1-TROYcd NF-kB luciferase reporter, 4 h; inhibition, % at 10 µM; actives 0.98% (n = 360,000); AID 1347056;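 active = compounds whose plate-normalised and pattern-corrected inhibition of the luciferase reporter signal at the single screening dose is 50% or more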
# HIF-2a block: blocks HIF-2a reporter activity. AID 624352. actives 0.72% (n = 360,000). 786-0 RCC cells HIF-2a reporter, luciferase luminescence, overnight. inhibition, % at 18.8 µM;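 active = inhibition of the luminescence signal of 40% or more relative to plate controls, in a single-dose primary screen at 18.75 µM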
# TWEAK Fn14 block: inhibitors of TWEAK-Fn14 interaction signaling; TWEAK-stimulated Fn14 reporter cells, luciferase luminescence, 8 h; inhibition, % at 10 µM; AID 1159606; actives 2% (n = 360,000); in the data active = inhibition above about 50%
# KKLEB tox: counter-screen for CF NF-kB inhibitors: cytotoxicity | activity change (cytotoxicity), % at 5 µM | actives 0.36% (n = 360,000) | KKLEB CF airway cells viability, ATPlite luminescence, overnight; stronger effect = lower value; cells stimulated with P. aeruginosa culture filtrate;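 active = corrected activity change at or below -50% at 5 µM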
# CF NFkB block: cystic fibrosis NF-kB activation inhibition; actives 0.86% (n = 360,000); KKLEB NF-kB-GFP reporter, PAF-induced, GFP fluorescence overnight; inhibition, % at 5 µM;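 active = at least 50% inhibition at 5 µM, scaled per plate between neutral and stimulator controls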;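 note: PAF is a Pseudomonas aeruginosa culture filtrate used as stimulus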
# CF NFkB conf: CF NF-kB inhibition confirmation, single concentration | shares compounds with CF NFkB block | KKLEB CF airway cells, PAF-induced NF-kB-GFP fluorescence, overnight | inhibition, % at 5 µM | actives 64% (n = 1,300) | AID 602472; in the data active = inhibition above about 40%;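 note: stimulus PAF is a Pseudomonas aeruginosa filtrate and not platelet activating factor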
# Mdm2-MdmX confirm: confirmation of inhibitors of human Mdm2/MdmX interaction, set 2; shares compounds with HIF-2a block; SaOS-2 split-luciferase Mdm2/MdmX complementation, luminescence; inhibition, % at 8 µM; actives 99% (n = 740); AID 504601;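 active = mean inhibition of the luminescence signal across two replicates at or above 26 percent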
# Target sequence (O15151 whole entry, looked up): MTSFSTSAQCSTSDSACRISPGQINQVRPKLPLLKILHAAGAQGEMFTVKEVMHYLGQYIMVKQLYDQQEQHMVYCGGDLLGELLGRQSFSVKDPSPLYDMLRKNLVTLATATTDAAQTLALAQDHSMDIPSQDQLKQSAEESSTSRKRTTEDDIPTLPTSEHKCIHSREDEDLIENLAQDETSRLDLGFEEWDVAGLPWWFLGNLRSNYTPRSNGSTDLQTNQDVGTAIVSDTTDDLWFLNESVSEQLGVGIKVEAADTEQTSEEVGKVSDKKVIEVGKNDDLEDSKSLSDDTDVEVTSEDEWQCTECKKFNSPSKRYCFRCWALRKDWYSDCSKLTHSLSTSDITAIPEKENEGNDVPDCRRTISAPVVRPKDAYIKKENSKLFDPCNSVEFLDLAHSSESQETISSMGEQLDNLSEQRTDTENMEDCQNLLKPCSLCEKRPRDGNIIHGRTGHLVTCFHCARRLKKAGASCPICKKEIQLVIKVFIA
# Target sequence (Q00987 whole entry, looked up): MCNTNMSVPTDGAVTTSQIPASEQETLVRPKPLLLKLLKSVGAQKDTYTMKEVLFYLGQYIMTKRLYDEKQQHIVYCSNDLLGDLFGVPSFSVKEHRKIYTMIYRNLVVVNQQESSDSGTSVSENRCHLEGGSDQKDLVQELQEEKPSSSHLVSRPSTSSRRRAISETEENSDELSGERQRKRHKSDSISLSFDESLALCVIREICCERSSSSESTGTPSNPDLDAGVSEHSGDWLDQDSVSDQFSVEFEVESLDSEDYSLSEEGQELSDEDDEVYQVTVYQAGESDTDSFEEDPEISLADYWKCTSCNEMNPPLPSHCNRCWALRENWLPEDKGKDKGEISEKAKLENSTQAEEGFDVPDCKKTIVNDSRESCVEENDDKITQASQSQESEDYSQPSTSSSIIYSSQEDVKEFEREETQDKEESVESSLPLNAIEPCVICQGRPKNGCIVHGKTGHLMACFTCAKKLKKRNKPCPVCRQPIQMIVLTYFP
# HIF-2a inh conf: HIF-2a inhibition, single concentration confirmation; inhibition, % at 18.8 µM; 786-0 RCC cells, HIF-2a luciferase reporter luminescence, overnight; actives 56% (n = 1,800); shares compounds with HIF-2a block;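 active = mean inhibition across four replicates of at least 40 percent at the single tested concentration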
# HIF-1a counter: inhibits HIF-1a reporter, a counter-screen for HIF-2a inhibitors; shares compounds with HIF-2a block; MiaPaCa-2 HIF-1a luciferase reporter, desferoxamine, overnight; inhibition, % at 18.8 µM; actives 72% (n = 1,800);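 active = mean inhibition of the reporter signal across four replicates at the single tested dose of 50% or more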
# A number is an active result; - = inactive; . = not tested or not shown.
SMILES,Peg3 prom inh,TROY signal inh,HIF-2a block,TWEAK Fn14 block,KKLEB tox,CF NFkB block,CF NFkB conf,HIF-2a inh conf,HIF-1a counter,others
COc1cccc(-n2nc(C#N)c(Cl)cc2=O)c1,107.7,83.3,96.0,-,-,105.9,-,.,.,Mdm2-MdmX confirm=103.7
Cc1ccc(C(NC(=O)CN2C(=O)NC3(CCCC3)C2=O)c2ccccc2)cc1 (stereo unspecified),-,-,-,-,-,-,.,.,.,
CC(=O)OC1CCC2(C)C(CCC3C4CC=C(C(C)=O)C4(C)OC(=O)CC32)C1 (stereo unspecified),111.2,-,65.6,102.1,-,95.7,101.0,62.2,105.0,
COc1ccc(CNC(=O)/C=C/c2ccccc2[N+](=O)[O-])cc1,-,-,-,-,-,-,.,.,.,
COc1ccc2c(c1)C(SCC(=O)NCCc1ccccc1)CC(C)(C)O2 (stereo unspecified),-,-,-,-,-,-,.,.,.,
CCN(CC)S(=O)(=O)c1cccc(NC(=O)Nc2cccc(C(F)(F)F)c2)c1,-,56.4,40.9,78.5,-,63.0,-,-,101.7,Mdm2-MdmX confirm=95.2
COc1ccc(C(=O)CNc2ccc3ccccc3c2)cc1,-,-,-,-,-,-,.,.,.,
C=CCN1CC(O)=C(c2nc3ccccc3[nH]2)C1=N,-,-,-,-,-,-,.,.,.,
Cn1c(Sc2ccc(Br)cc2)c(C=O)c2ccccc21,-,.,-,54.9,-,67.4,98.2,.,.,Mdm2-MdmX confirm=87.5
CC(=O)Nc1cccc(-c2ccnc3c2CC(C(=O)Nc2ccc(C(C)C)cc2)O3)c1 (stereo unspecified),-,-,-,-,-,-,.,.,.,
COc1ccc(/C=N/n2cnc3c([nH]c4ccc(F)cc43)c2=O)cc1CN1CCCC1,91,-,-,-,-,-,.,.,.,Mdm2-MdmX confirm=100
CCOC(=O)C(=Cc1ccc(OCc2ccc([N+](=O)[O-])cc2)c(OC)c1)C(=O)OCC,58.1,-,92.5,58.1,-,54.2,-,98.2,107.5,
O=C(CCl)N(Cc1cc(=O)[nH]c2ccccc12)c1ccccc1,84.6,-,47.1,81.5,-,69.2,73.9,69.8,103.9,Mdm2-MdmX confirm=101.5
O=C(Nc1ccc(Cl)cc1)c1cc2c(cc1O)[nH]c1ccccc12,54,55,-,82,-63,67,.,.,.,Mdm2-MdmX confirm=102
CCN1CCN(C(=O)c2ccccc2N(Cc2ccccc2)S(=O)(=O)c2ccc(OC)cc2)CC1,-,-,-,-,-,-,.,.,.,
O=C(NN=Cc1c(O)ccc2ccccc12)c1ccc2c(c1)OCO2,-,-,-,-,-,-,.,.,.,Mdm2-MdmX confirm=88
CCN(Cc1ccccc1)c1ccc(/C=C(\C#N)c2ccccn2)cc1,-,-,-,-,-,-,.,.,.,
CC(=O)N1CCN(c2ccc(S(=O)(=O)NCCN(C(C)C)C(C)C)cc2[N+](=O)[O-])CC1,-,-,-,-,-,-,.,.,.,
COc1cc(NCCCC(C)N)c2ncccc2c1 (stereo unspecified),-,-,83.8,-,-,-,.,-,90.1,
Cc1ccccc1C(=O)N/N=C/c1ccc([N+](=O)[O-])s1,50,-,76,-,-,-,.,90,95,
COc1ccc(/C=C(/C(=O)Nc2ccccc2C(=O)NC(C)C)c2ccccc2)cc1,-,-,-,-,-,-,.,.,.,
CCCCn1c(N)c(Sc2ccc(Cl)cc2)c(=O)[nH]c1=O,-,-,-,-,-,-,.,.,.,
C=CCNC(=O)/C(C#N)=C/c1ccc(OS(=O)(=O)c2ccc(C)cc2)c(OC)c1,-,-,59.3,-,-,75.0,-,45.6,97.0,
CCN1CCN(c2nc3ccccn3c(=O)c2/C=C(\C#N)S(=O)(=O)c2ccccc2)CC1,-,-,-,-,-,-,.,.,.,
CC(C)NC(=O)CC(c1ccccc1)c1cc(Br)ccc1O (stereo unspecified),-,-,-,-,-,-,.,.,.,
SMILES,Peg3 prom inh,TROY signal inh,HIF-2a block,TWEAK Fn14 block,KKLEB tox,CF NFkB block,CF NFkB conf,HIF-2a inh conf,HIF-1a counter,others
O=C(O)c1ccc(C(=O)C(=O)c2ccccc2)cc1,-,-,-,-,-,-,.,.,.,
O=c1c(Cl)c(Cl)cnn1Cc1nnc(-c2ccccc2Br)o1,106.4,64.4,96.0,92.0,-,83.8,44.5,73.4,106.3,Mdm2-MdmX confirm=101.0
CC1CN(Cc2ccccc2)c2nc3c(c(=O)n(CC(N)=O)c(=O)n3C)n2C1 (stereo unspecified),-,-,-,-,-,-,.,.,.,
Clc1ccc2c(NNc3ccccc3Cl)ccnc2c1,-,-,-,-,-,-,.,.,.,
O=C(N/N=C/c1ccc[nH]1)c1ccc(O)cc1,-,-,-,-,-,-,.,.,.,
Cc1cccc(NS(=O)(=O)c2ccc(-c3cnc(C4CC4)o3)cc2)c1C,-,57.6,41.7,-,-,51.8,87.0,-,66.9,
CC(=O)c1ccc(-c2ccc(C(=O)Nc3nc(-c4ccccn4)cs3)o2)cc1,76,-,-,-,-,-,.,.,.,Mdm2-MdmX confirm=99
Cc1ccc(Sc2c(C=O)c3ccccc3n2C)cc1,-,52.3,-,69.4,-,65.4,92.7,.,.,Mdm2-MdmX confirm=91.5
Cc1cc(C)cc(N(CC(=O)Nc2ccc(-c3nc4ccc(C)cc4s3)cc2)S(C)(=O)=O)c1,-,-,-,-,-,-,.,.,.,
COC(=O)N/N=C/c1ccc(OS(=O)(=O)c2ccc(C)cc2)c(OC)c1,-,-,-,-,-,-,.,.,.,
CCc1nc2c(OCc3ccc(Cl)cc3)cccn2c1N(C)C(=O)c1ccncc1,-,-,-,-,-,-,.,.,.,
Nc1ncc([N+](=O)[O-])c(N2CCCCCC2)n1,-,-,-,74.8,-,67.1,91.3,.,.,Mdm2-MdmX confirm=84.2
NC(=O)c1cccc(-c2coc3c(C(=O)NCc4cccnc4)cccc23)c1,-,-,-,-,-,-,.,.,.,
c1nc(NCc2ccc3c(c2)OCO3)c2cc(-c3ccoc3)ccc2n1,-,-,-,82.7,-,81.7,91.9,.,.,Mdm2-MdmX confirm=88.0
Cc1cc(C)cc(NS(=O)(=O)c2ccc(-c3cnc(C4CC4)o3)cc2)c1,-,56.3,39.5,-,-,64.0,81.5,-,60.4,
Cc1cc(N2CCN(c3ccc([N+](=O)[O-])c4cccnc34)CC2)c2ccccc2n1,106,-,-,-,-,-,.,.,.,Mdm2-MdmX confirm=102

# Assay outcomes deposited in PubChem by Sanford-Burnham Center for Chemical Genomics.
